# Source: PubChem BioAssay (EPA / NIEHS)
# Some structures have more than one record in an assay (separate samples or runs), and their calls can disagree. The source made the active and inactive calls. The calls were made as follows: active = hit-call score of the fitted dose curve at least 0.9, where 1 is the maximum; inactive = score below 0.9.
# Columns and labels:
# [1] = ATG_GLI_CIS: Attagene CIS-FACTORIAL HepG2 Assay for human Zinc Finger Protein GLI1 (AID 2282945); details: HepG2, Attagene cis-factorial reporter mRNA, GLI element; actives raise or lower the signal
# Summary of the method: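 HepG2 cells transiently transfected with cis-promoter multiplexed reporter units report endogenous transcription factor activity. After 24 h chemical exposure, reporter mRNA was quantified by RT-PCR, 6-FAM labelling, HpaI digestion and capillary electrophoresis, with bidirectional fitting against DMSO.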
# [2] = ATG_GRE_CIS: Attagene CIS-FACTORIAL HepG2 Assay for human Glucocorticoid Response Elements (GRE) (AID 2282947); details: HepG2 GRE cis-reporter, Attagene multiplex mRNA; actives raise or lower the signal
# Summary of the method: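 Following 24 h chemical exposure of transiently transfected HepG2 cells, total RNA was reverse-transcribed and reporter cDNA amplified, fluorescently labelled and sized by capillary electrophoresis. Signal gain or loss was fitted relative to DMSO vehicle.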
# [3] = ATG_ISRE_CIS: Attagene CIS-FACTORIAL HepG2 Assay for human Interferon Regulatory Factor 1 (IRF1) binding to an Interferon-Stimulated Response Element (ISRE) (AID 2282948); details: HepG2 ISRE cis-reporter (Attagene), mRNA transcription readout; actives raise or lower the signal
# Summary of the method: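 Transiently transfected HepG2 cells carrying cis-element reporter units, dosed 24 hours. Reporter mRNA quantified by RT-PCR, fluorescent primer extension, HpaI digestion and capillary electrophoresis. Bidirectional fitting relative to DMSO.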
# [4] = ATG_M_32_CIS: Attagene CIS-FACTORIAL HepG2 Assay for M32 Transcription Factor (Internal Marker) (AID 2282949); details: HepG2 Attagene cis-factorial M32 reporter, mRNA; actives raise or lower the signal;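 also: background control marker of the multiplexed CIS panel rather than a real target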
# Summary of the method: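 Fluorescent capillary electrophoresis peaks of HpaI-digested, FAM-labelled RT-PCR reporter products give the signal. Source: transiently transfected human liver HepG2 cells, 24 h after chemical dosing; bidirectional fitting against DMSO.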
# [5] = ATG_M_06_CIS: Attagene CIS-FACTORIAL HepG2 Assay for M06 Transcription Factor (Internal Marker) (AID 2282950); details: HepG2 Attagene CIS-FACTORIAL M06 internal marker reporter; actives raise or lower the signal
# Summary of the method: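 Measured 24 h post-dosing in transiently transfected HepG2 cells, this internal-marker endpoint reports reporter mRNA via RT-PCR with fluorescent primer extension and capillary electrophoresis. DMSO served as negative control and baseline for bidirectional fitting.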
# [6] = biological target: Hypoxia-inducible factor 1-alpha (Homo sapiens) (UniProt Q16665); assay: ATG_HIF1a_CIS: Attagene CIS-FACTORIAL HepG2 Assay for human Hypoxia Inducible Factor 1 (HIF1A) (AID 2282951); details: HepG2 Attagene cis-factorial HIF1a reporter transcription; actives raise or lower the signal
# Chain of Hypoxia-inducible factor 1-alpha (Homo sapiens) (Q16665 whole entry, looked up): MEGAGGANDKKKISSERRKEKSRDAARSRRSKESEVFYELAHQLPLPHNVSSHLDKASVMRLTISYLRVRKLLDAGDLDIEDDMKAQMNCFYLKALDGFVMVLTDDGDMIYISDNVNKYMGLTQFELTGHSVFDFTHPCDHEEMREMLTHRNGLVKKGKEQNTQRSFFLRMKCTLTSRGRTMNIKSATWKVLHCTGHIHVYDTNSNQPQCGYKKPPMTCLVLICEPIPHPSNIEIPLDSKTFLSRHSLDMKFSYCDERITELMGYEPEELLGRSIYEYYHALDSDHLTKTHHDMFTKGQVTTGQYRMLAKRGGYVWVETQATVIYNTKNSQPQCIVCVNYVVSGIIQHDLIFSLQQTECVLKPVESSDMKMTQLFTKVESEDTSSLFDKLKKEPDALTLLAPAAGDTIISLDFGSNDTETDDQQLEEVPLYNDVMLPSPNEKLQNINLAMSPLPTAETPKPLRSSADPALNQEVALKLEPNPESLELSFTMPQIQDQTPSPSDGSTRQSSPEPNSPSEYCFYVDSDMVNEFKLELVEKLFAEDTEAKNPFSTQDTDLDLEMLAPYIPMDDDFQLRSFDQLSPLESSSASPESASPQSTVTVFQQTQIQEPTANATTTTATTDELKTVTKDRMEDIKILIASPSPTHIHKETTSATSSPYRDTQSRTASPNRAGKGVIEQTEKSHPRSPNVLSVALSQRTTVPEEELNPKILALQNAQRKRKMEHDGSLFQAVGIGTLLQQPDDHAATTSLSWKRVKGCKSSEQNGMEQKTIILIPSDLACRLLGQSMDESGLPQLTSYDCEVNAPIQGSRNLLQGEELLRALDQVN
# Summary of the method: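 Cis-element reporter constructs were transiently transfected into HepG2 cells, which were treated for 24 h; reporter RNA was reverse-transcribed, amplified, labelled and resolved by capillary electrophoresis.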
# [7] = biological target: Heat shock factor protein 1 (Homo sapiens) (UniProt Q00613); assay: ATG_HSE_CIS: Attagene CIS-FACTORIAL HepG2 Assay for human Heat Shock Transcription Factor 1 (HSE) (AID 2282953); details: HepG2 HSE cis-reporter, Attagene RNA transcription; actives raise or lower the signal
# Chain of Heat shock factor protein 1 (Homo sapiens) (Q00613 whole entry, looked up): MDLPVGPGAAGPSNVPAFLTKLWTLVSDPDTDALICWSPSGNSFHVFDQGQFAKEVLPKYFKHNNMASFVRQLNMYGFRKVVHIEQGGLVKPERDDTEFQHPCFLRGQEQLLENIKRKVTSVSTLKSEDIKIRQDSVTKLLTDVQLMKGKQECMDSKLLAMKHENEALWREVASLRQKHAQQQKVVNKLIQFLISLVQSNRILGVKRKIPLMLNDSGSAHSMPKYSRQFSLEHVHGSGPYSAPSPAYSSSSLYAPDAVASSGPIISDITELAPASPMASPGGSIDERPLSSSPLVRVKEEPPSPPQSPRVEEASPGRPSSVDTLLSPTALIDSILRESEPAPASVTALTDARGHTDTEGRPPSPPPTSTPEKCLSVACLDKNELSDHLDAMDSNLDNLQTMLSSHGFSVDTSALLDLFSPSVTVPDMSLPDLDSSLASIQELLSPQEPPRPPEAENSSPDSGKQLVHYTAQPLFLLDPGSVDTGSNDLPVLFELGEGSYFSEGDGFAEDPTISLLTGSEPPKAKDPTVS
# Summary of the method: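 Reporter mRNA induction in HepG2 is measured 24 h after dosing, using transiently transfected multiplexed cis-regulated reporter units. Signal comes from capillary electrophoresis of labelled RT-PCR products, with DMSO as negative control.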
# [8] = ATG_MRE_CIS: Attagene CIS-FACTORIAL HepG2 Assay for human Metal Responsive Element (MRE) (AID 2282954); details: HepG2 MRE cis-reporter transcription, Attagene multiplex; actives raise or lower the signal
# Summary of the method: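 Step one: transfect HepG2 with cis-regulated reporter units. Step two: dose 24 h. Step three: isolate RNA, RT-PCR, 6-FAM label, HpaI digest, capillary electrophoresis. Fit bidirectionally to DMSO.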
# [9] = biological target: Paired box protein Pax-6 (Homo sapiens) (UniProt P26367); assay: ATG_Pax6_CIS: Attagene CIS-FACTORIAL HepG2 Assay for human Paired Box 6 (PAX6) (AID 2282956); details: HepG2 CIS-FACTORIAL PAX6 reporter transcription, RNA readout; actives raise or lower the signal
# Chain of Paired box protein Pax-6 (Homo sapiens) (P26367 whole entry, looked up): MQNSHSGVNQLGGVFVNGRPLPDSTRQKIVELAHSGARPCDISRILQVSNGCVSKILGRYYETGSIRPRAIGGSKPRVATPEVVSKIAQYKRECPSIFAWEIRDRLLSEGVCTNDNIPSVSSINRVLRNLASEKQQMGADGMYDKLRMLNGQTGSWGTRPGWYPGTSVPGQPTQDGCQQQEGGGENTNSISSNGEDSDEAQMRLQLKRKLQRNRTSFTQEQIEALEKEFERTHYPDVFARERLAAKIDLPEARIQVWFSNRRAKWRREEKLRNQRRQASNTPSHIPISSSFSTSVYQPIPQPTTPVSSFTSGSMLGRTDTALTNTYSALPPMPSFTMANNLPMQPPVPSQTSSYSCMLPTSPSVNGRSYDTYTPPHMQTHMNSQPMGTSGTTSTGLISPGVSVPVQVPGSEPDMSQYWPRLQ
# Summary of the method: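 HepG2 cells transiently transfected with cis-promoter-driven multiplexed reporter units sensing endogenous transcription factor activity; 24 h chemical exposure. Reporter mRNA quantified by RT-PCR, 6-FAM labelling, HpaI digestion and capillary electrophoresis; bidirectional fit versus DMSO baseline.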
# [10] = ATG_PXRE_CIS: Attagene CIS-FACTORIAL HepG2 Assay for human Pregnane X Receptor Element (PXRE) (AID 2282957); details: HepG2 Attagene CIS-FACTORIAL PXRE reporter, mRNA; actives raise or lower the signal
# Summary of the method: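 Multiplexed cis-reporter assay in transiently transfected human HepG2 cells; 24 h chemical exposure. Reporter transcripts quantified by RT-PCR with fluorescent labeling and capillary electrophoresis.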
# [11] = ATG_RORE_CIS: Attagene CIS-FACTORIAL HepG2 Assay for human RAR-related Orphan Receptor Element (RORE) (AID 2282959); details: HepG2 Attagene cis-factorial RORE reporter, mRNA; actives raise or lower the signal
# Summary of the method: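 Transfect HepG2 with MRTUs; treat 24 h; extract RNA; RT with oligo(dT); PCR with reporter-specific primers; 6-FAM primer extension; HpaI digest 2 h at 37 C; capillary electrophoresis. Fit vs DMSO, bidirectional.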
# [12] = ATG_Sox_CIS: Attagene CIS-FACTORIAL HepG2 Assay for human SRY-box transcription factor (SOX) (AID 2282960); details: HepG2 Attagene cis-factorial SOX reporter, mRNA; actives raise or lower the signal
# Summary of the method: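 Fluorescence-labelled cDNA fragments from reporter transcripts, sized by CE, give the signal. Cells: HepG2, transiently transfected with cis-regulated reporter units. Exposure 24 h; DMSO negative control; bidirectional curve fitting.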
# [13] = biological target: Transcription factor Sp1 (Homo sapiens) (UniProt P08047); assay: ATG_Sp1_CIS: Attagene CIS-FACTORIAL HepG2 Assay for human Specificity Protein 1 (Sp1) (AID 2282961); details: HepG2 Sp1 cis-reporter transcription, actives raise or lower the signal
# Chain of Transcription factor Sp1 (Homo sapiens) (P08047 whole entry, looked up): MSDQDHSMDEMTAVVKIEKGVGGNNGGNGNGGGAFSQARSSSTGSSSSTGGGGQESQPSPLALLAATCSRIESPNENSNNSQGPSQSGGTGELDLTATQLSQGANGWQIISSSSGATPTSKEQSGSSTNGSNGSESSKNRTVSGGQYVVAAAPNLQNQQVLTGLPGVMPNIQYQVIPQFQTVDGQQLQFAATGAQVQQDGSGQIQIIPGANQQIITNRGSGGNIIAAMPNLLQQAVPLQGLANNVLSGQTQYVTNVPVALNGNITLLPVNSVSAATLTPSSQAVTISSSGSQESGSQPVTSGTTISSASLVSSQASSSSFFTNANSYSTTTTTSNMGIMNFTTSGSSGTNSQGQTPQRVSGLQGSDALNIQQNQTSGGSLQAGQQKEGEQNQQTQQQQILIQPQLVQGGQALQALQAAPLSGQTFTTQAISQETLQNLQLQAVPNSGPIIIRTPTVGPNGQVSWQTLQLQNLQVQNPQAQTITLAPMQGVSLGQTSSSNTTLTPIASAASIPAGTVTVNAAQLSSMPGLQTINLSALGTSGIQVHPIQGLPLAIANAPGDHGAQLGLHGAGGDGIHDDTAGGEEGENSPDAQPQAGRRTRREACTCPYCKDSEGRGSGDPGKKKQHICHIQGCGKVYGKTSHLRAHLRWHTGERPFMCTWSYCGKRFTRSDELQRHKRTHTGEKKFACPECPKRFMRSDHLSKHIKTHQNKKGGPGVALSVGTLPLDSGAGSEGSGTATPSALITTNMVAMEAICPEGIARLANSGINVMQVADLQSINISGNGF
# Summary of the method: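 Chemicals are dosed onto HepG2 cells transfected with multiple cis-promoter reporter constructs, and after 24 h reporter RNA is reverse-transcribed, PCR-amplified and resolved by capillary electrophoresis for fluorescence quantitation; activity is scored up or down against DMSO.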
# [14] = ATG_SREBP_CIS: Attagene CIS-FACTORIAL HepG2 Assay for human Sterol Regulatory Element Binding (SREBP) (AID 2282962); details: HepG2 Attagene cis-factorial SREBP reporter, mRNA; actives raise or lower the signal
# Summary of the method: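 HepG2 cells transiently transfected with multiplexed cis-promoter reporter units sensing endogenous transcription factors; reporter mRNA measured 24 h after dosing by RT-PCR, 6-FAM labeling, HpaI digestion and capillary electrophoresis. Bidirectional fit versus DMSO.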
# [15] = biological target: Signal transducer and activator of transcription 3 (Homo sapiens) (UniProt P40763); assay: ATG_STAT3_CIS: Attagene CIS-FACTORIAL HepG2 Assay for human Signal Transducer and Activator of Transcription 3 (STAT3) (AID 2282963); details: HepG2, Attagene cis-factorial STAT3 reporter transcription; actives raise or lower the signal
# Chain of Signal transducer and activator of transcription 3 (Homo sapiens) (P40763 whole entry, looked up): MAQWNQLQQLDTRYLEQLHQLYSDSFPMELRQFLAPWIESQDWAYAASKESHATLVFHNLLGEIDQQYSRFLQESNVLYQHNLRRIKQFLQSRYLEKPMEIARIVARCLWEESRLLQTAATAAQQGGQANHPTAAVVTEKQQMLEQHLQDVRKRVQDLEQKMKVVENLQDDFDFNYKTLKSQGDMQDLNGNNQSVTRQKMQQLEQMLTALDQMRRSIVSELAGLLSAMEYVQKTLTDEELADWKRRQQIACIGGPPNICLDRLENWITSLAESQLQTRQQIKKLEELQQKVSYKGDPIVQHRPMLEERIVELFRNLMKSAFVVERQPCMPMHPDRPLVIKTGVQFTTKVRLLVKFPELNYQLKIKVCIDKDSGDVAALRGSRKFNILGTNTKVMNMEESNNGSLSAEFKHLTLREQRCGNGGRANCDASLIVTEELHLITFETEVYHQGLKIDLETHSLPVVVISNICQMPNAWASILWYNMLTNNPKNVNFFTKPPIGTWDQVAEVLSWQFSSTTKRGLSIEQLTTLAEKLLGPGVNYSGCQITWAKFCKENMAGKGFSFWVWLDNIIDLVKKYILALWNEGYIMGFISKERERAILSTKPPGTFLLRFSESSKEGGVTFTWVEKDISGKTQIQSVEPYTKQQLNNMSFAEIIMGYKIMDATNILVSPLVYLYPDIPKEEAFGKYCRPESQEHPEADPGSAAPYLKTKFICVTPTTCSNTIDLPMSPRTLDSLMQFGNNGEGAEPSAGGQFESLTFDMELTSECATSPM
# Summary of the method: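 Transcript-level reporter assay. HepG2 transient MRTU transfection, 24 h exposure, fluorescence detection after RT-PCR and CE; DMSO baseline.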
# [16] = ATG_TA_CIS: Attagene CIS-FACTORIAL HepG2 Assay for human TA Basal Promoter (AID 2282964); details: HepG2 Attagene CIS-factorial TA basal promoter reporter; actives raise or lower the signal
# Summary of the method: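 Cis-factorial format in HepG2: reporters report endogenous factors, not chimeric Gal4 fusions. After 24 h treatment, reporter transcripts were measured by RT-PCR-capillary electrophoresis fluorescence, analysed bidirectionally versus DMSO.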
# [17] = biological target: Hepatocyte nuclear factor 6 (Homo sapiens) (UniProt Q9UBC0); assay: ATG_HNF6_CIS: Attagene CIS-FACTORIAL HepG2 Assay for human Hepatocyte Nuclear Factor 6 (HNF6) (AID 2282952); details: HepG2 Attagene cis-factorial HNF6 reporter transcription; actives raise or lower the signal
# Chain of Hepatocyte nuclear factor 6 (Homo sapiens) (Q9UBC0 whole entry, looked up): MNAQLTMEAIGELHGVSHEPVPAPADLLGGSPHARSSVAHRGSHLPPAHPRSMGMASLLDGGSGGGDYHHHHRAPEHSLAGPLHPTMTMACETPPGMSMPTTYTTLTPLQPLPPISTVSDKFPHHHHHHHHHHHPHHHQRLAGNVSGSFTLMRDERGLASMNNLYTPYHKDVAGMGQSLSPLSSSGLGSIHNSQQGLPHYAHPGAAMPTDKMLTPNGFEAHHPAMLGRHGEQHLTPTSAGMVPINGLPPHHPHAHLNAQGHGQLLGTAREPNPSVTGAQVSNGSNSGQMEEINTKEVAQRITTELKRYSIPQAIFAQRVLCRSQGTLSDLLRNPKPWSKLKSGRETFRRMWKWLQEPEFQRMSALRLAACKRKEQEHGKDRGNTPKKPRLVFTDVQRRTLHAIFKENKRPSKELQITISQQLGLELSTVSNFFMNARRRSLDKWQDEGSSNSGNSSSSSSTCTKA
# Summary of the method: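 Cells are HepG2 carrying transiently transfected cis-promoter reporter units. Treatment lasts 24 h, after which reporter transcripts are reverse-transcribed, amplified, FAM-labelled and sized by capillary electrophoresis. DMSO serves as baseline.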
# [18] = ATG_PBREM_CIS: Attagene CIS-FACTORIAL HepG2 Assay for human Phenobarbital-responsive Enhancer Module (PBREM) (AID 2282955); details: HepG2 PBREM cis-reporter, Attagene multiplexed transcription; actives raise or lower the signal
# Summary of the method: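 Multiplexed cis-reporter readout in human hepatoma HepG2 cells; PBREM-regulated transcript quantified after 24 h exposure by fluorescent RT-PCR fragment analysis. Signal changes up or down fitted relative to DMSO.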
# [19] = ATG_PPRE_CIS: Attagene CIS-FACTORIAL HepG2 Assay for human Peroxisome Proliferator-activated Response Element (PPRE) (AID 2282958); details: HepG2 PPRE cis-element reporter, Attagene transcription factor profiling; actives raise or lower the signal
# Summary of the method: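 DMSO served as negative control and baseline for bidirectional curve fitting. Signal came from PPRE-regulated reporter mRNA in HepG2 cells, measured 24 h post-dosing by RT-PCR, 6-FAM primer extension and capillary electrophoresis.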
compound,measurement,setting,value
O=C(NO)C1(NS(=O)(=O)c2ccc(Oc3ccc(F)cc3)cc2)CCOCC1,outcome,[1],inactive
same,outcome,[2],inactive
same,outcome,[3],inactive
same,outcome,[4],inactive
same,outcome,[5],inactive
same,outcome,[6],inactive
same,outcome,[7],inactive
same,outcome,[8],inactive
same,outcome,[9],inactive
same,outcome,[10],inactive
same,outcome,[11],inactive
same,outcome,[12],inactive
same,outcome,[13],inactive
same,AC50,[14],31.2 µM (active)
same,outcome,[15],inactive
same,outcome,[16],inactive
NC(=O)N1c2ccccc2C=Cc2ccccc21,outcome,[1],inactive
same,outcome,[3],inactive
same,outcome,[4],inactive
same,outcome,[5],inactive
same,outcome,[6],inactive
same,outcome,[17],inactive
same,outcome,[7],inactive
same,outcome,[8],inactive
same,outcome,[18],inactive
same,outcome,[9],inactive
same,AC50,[10],34.8 µM (active)
same,outcome,[11],inactive
same,outcome,[12],inactive
same,outcome,[13],inactive
same,outcome,[14],inactive
same,outcome,[15],inactive
same,outcome,[16],inactive
CC[C@H](C)C(=O)O[C@H]1C[C@H](O)C=C2C=C[C@H](C)[C@H](CC[C@@H](O)C[C@@H](O)CC(=O)O)[C@H]21,outcome,[1],inactive
same,outcome,[2],inactive
same,outcome,[3],inactive
same,outcome,[4],inactive
same,outcome,[5],inactive
same,outcome,[6],inactive
same,outcome,[7],inactive
same,outcome,[8],inactive
same,outcome,[9],inactive
same,AC50,[10],48.1 µM (active)
same,outcome,[19],inactive
same,outcome,[11],inactive
same,outcome,[12],inactive
same,outcome,[13],inactive
same,outcome,[14],inactive
same,outcome,[15],inactive
same,outcome,[16],inactive
C=CN1CCCC1=O,outcome,[1],inactive
same,outcome,[3],inactive
same,outcome,[4],inactive
same,outcome,[5],inactive
same,outcome,[6],inactive
same,outcome,[17],inactive
same,outcome,[7],inactive
same,outcome,[8],inactive
same,outcome,[18],inactive
same,outcome,[9],inactive
same,outcome,[10],inactive
same,outcome,[19],inactive
same,outcome,[11],inactive
same,outcome,[12],inactive
same,outcome,[13],inactive
same,outcome,[14],inactive
same,outcome,[15],inactive
same,outcome,[16],inactive
O=c1[nH]cnc2c1ncn2[C@H]1CC[C@@H](CO)O1,outcome,[1],inactive
same,outcome,[2],inactive
same,outcome,[3],inactive
same,outcome,[4],inactive
same,outcome,[5],inactive
same,outcome,[6],inactive
same,outcome,[8],inactive
same,outcome,[18],inactive
same,outcome,[9],inactive
same,outcome,[10],inactive
same,outcome,[11],inactive
same,outcome,[12],inactive
same,outcome,[13],inactive
same,outcome,[14],inactive
same,outcome,[15],inactive
same,outcome,[16],inactive
CCn1nc(C)c2c1C(=O)NCC(c1ccc(O)cc1)=N2,outcome,[1],inactive
same,outcome,[2],inactive
same,outcome,[3],inactive
same,outcome,[4],inactive
same,outcome,[5],inactive
same,outcome,[6],inactive
same,outcome,[7],inactive
same,outcome,[8],inactive
same,outcome,[18],inactive
same,outcome,[9],inactive
same,outcome,[10],inactive
same,outcome,[12],inactive
same,outcome,[13],inactive
same,AC50,[14],2.82 µM (active)
same,outcome,[15],inactive
same,outcome,[16],inactive
O=C(N[C@H](CO)[C@H](O)c1ccc([N+](=O)[O-])cc1)C(Cl)Cl,outcome,[1],inactive
same,outcome,[3],inactive
same,outcome,[4],inactive
same,outcome,[5],inactive
same,outcome,[17],inactive
same,outcome,[7],inactive
same,outcome,[8],inactive
same,outcome,[18],inactive
same,outcome,[9],inactive
same,AC50,[10],69.7 µM (active) [middle of 4 runs]
same,outcome,[10],inactive
same,outcome,[11],inactive
same,outcome,[12],inactive
same,outcome,[13],inactive
same,outcome,[14],inactive
same,outcome,[15],inactive
same,outcome,[16],inactive
